Bioassay records: PubChem BioAssay, National Center for Advancing Translational Sciences (NCATS)
An excerpt weighted towards active compounds, which were near 11% of everything screened.
FLuc inh = Photinus pyralis luciferase inhibition. 76,000 tested, 2.5% active. AID 1347043. Potency, µM (highest dose often 115 µM), actives largely listed as inhibitors. purified P. pyralis luciferase, luminescence, biochemical. P08659; further: nearly all actives have a fitted effect of over 65% in size
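Inhibitors were tested against purified firefly luciferase in a biochemical, low-substrate format (both substrates at 10uM) and luminescence measured with a CCD imager.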
NIH3T3 tox = NIH 3T3 cell cytotoxicity | NIH 3T3 viability, CellTiter-Glo ATP luminescence, 48-72 h | Potency, µM (series often up to 96.7 µM), for inactives: at the top dose activity change, negative = cytotoxicity, usual class: inhibitors | 94,000 tested, 4.3% active | AID 1345082; further: nearly all actives have a fitted effect of over 55% in size
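Cells were seeded at 400 per well, treated with pin-transferred compound, and kept 48 or 72 hr at 37 °C before CellTiter-Glo addition and luminescence imaging of cellular ATP.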
HEK cytotox = kills HEK 293 cells | HEK 293 viability, ATP luminescence (CellTiter-Glo), 48-72 h | Potency, µM (series often up to 115 µM), without a hit: top-dose activity change, negative = cytotoxicity, hits mostly inhibitors | 94,000 tested, 6.6% active | AID 1345083; further: nearly all actives have a fitted effect of over 60% in size
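HEK 293 cells seeded at 250 cells/well were exposed to compound for 48 or 72 hr at 37 degree Celsius. Viability taken as ATP content by CellTiter-Glo luminescence.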
hNpr1 antagonist = blocks ANP-stimulated signaling of human Npr1 receptor; P16066; HEK293 hNpr1 GloSensor cGMP, ANP-stimulated luminescence; Potency, µM (series often up to 46.3 µM), for the others: top-dose activity change, negative = inhibition, hits mostly inhibitors; 76,000 tested, 1.6% active; AID 1347048; calls by dose curve; further: nearly all actives have a fitted effect of over 60% in size
Target sequence (P16066 whole entry, looked up): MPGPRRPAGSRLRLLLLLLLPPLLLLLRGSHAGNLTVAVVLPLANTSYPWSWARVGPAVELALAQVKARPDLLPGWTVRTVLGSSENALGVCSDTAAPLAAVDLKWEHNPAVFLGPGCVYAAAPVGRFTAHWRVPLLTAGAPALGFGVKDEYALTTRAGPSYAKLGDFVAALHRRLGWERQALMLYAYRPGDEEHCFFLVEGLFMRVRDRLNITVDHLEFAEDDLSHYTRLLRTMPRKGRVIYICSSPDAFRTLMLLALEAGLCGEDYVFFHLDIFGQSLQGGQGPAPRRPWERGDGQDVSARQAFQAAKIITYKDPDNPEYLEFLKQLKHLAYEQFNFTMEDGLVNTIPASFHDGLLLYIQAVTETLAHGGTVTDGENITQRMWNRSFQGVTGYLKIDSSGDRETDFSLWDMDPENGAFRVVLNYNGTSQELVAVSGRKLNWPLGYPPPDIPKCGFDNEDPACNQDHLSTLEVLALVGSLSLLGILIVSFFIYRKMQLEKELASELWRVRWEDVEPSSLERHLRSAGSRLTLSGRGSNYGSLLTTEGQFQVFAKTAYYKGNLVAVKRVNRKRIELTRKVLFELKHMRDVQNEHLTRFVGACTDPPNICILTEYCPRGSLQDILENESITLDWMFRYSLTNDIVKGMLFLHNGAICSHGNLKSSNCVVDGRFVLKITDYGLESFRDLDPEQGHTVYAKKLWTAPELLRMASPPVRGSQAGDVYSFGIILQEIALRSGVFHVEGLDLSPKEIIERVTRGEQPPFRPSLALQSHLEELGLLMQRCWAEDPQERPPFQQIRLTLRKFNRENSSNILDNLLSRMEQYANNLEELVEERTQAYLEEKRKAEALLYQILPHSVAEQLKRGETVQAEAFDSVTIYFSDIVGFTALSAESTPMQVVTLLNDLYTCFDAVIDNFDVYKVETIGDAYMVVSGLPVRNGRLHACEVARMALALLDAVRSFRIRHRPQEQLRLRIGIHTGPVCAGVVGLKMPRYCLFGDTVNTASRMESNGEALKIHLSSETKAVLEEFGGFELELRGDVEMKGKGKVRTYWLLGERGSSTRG
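Compound pre-incubated 30 min at room temperature on GloSensor-loaded HEK293 cells stably carrying hNpr1 and the pGS-40F cGMP biosensor. Stimulation uses hNppA at 0.1 nM final; luminescence is taken at baseline and 20 min post-agonist.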
* = called active by the depositor; i = inactive; ? = inconclusive; . = no result shown; ! = not confirmed by another sample; [ ] = another dose, or the depositor's remark. Unless noted, the call rests on the fitted dose curve; in most records, active means well fitted curve in the direction sought with a large enough effect; inconclusive means small, poorly fitted or top-dose-only effect, or another doubt; inactive means no such curve, though single readings can be large; an effect the other way counts as inactive or inconclusive. On the % scale 0 is the no-effect control and ±100 the full control effect; potency means the concentration at half of the fitted maximal effect.

SMILES	FLuc inh	NIH3T3 tox	HEK cytotox	hNpr1 antagonist
CCCn1c(C)cnc1CCNC(=O)C1(c2ccc(OC)cc2)CC1	.	-19.1%	-15.4%	.
c1ccc(-c2cn3c(n2)CO[C@@H](CNCC2CCCCC2)C3)cc1	i	100µM*	100µM*	-2.3%[70.6 µM]
O=C(COc1ccccc1)NC1CCCc2c1[nH]c1c(Cl)cccc21 (stereo not drawn)	i	?	44.7µM*	-2.1%
COCCn1ccc2c(C3=CCOCC3)nc(-c3cccc4cn[nH]c34)cc21	i	?	79.4µM*	-16.2%[70.6 µM]
O=C1CC2(CCN(C(=O)C3CCCN(C(=O)NC4CCCC4)C3)CC2)Oc2ccccc2N1 (stereo not drawn)	.	-31.4%	?	.
O=C(C1CCCN1C(=O)Nc1ccccc1)N1CCC(c2nc3ccncc3[nH]2)CC1 (stereo not drawn)	.	-6.3%	i	.
Cc1nn2c(c1-c1ccccc1-c1ccccc1)N(Cc1ccc(C(=O)O)s1)CCC2	i	-8.9%[138 µM]	?	1.7%[70.6 µM]
CC(=O)Nc1ccc(CNC[C@H]2Cn3cc(-c4ccc(C)cc4)nc3CO2)cc1	70.8µM*	?	?	5.1%[70.6 µM]
COc1ccc(F)cc1-c1ccc(CN2CCC(NC(=O)Nc3ccccc3)C2)cc1 (stereo not drawn)	.	12.6µM*	20µM*	.
COc1cccc(N2C(=O)NC(=NC3CCCCC3)C23CCN(C(=O)c2ccccc2)C3)c1 (stereo not drawn)	i	-5.8%	?	-5.2%
COc1ccc(Cn2c3c(c(=O)n2Cc2ccccc2)CCN(C(=O)c2nc4ccccc4[nH]2)C3)cc1	i	20µM*	?	-19.9%
COc1ccccc1CC(=O)N1CCC(Cc2nc(-c3ccccc3)no2)CC1	i	?	?	?
CC(C)C[C@@H]1N[C@H](C(=O)NCc2ccc(C#N)cc2)Cc2c[nH]c3cccc1c23	i	25.1µM*	56.2µM*	-11.0%[70.6 µM]
Fc1cccc(-c2cnc(Nc3cnccn3)c3c2CCO3)c1	?	?	100µM*	-0.1%[70.6 µM]
O=C(Cc1ccccc1F)N1CCC(CCOc2ccccc2)C1 (stereo not drawn)	i	?	?	-20.4%
CCc1ccc(N2CC(c3noc(-c4ccc(OC)cc4)n3)CC2=O)cc1 (stereo not drawn)	i	?	?	0.0%
CC1=C[C@@H](CNC(=O)C2CC2)[C@H](C(C)C)C[C@H]1Cc1nc2ncccc2[nH]1	i	?	?	-5.2%[70.6 µM]
O=C(Cc1ccccn1)N1CCCC2(CNc3ncccc3[S+](=O)([O-])N2)C1 (stereo not drawn)	.	-22.2%	?	.
O=C(Nc1ccc(Cl)cc1)c1cc(-c2ccc[nH]2)n[nH]1	?	-25.1%	?	1.2%
CCOc1ccc(CC(=O)N2CCN(c3cc(-c4cccs4)[nH]n3)CC2)cc1OCC	i	28.2µM*	44.7µM*	-1.2%
COCCNC(=O)c1nc2cccnc2n(Cc2ccccc2)c1=O	.	-15.9%	0.6%	.
CC(C)Cn1c(=O)c(C(=O)Nc2cccc(Cl)c2)nc2cccnc21	.	-1.2%	-8.9%	.
COc1cccc(Nc2ncc3c(n2)C(C)(C(=O)Nc2ccc(OC)nc2)CC3)c1 (stereo not drawn)	i	?	89.1µM*	3.8%[70.6 µM]
Cc1ccc(S(=O)(=O)N2CC(C(=O)NC3CCCCC3)C3(CCOCC3)C2)cc1F (stereo not drawn)	i	-18.0%	4.4%	0.0%
O=C(C1CCCC1)N1CC2(CCCN(Cc3c[nH]c4ccccc34)C2)Cc2ccccc21 (stereo not drawn)	.	25.1µM*	22.4µM*	.
SMILES	FLuc inh	NIH3T3 tox	HEK cytotox	hNpr1 antagonist
CC(C)CC(=O)Nc1ccc([C@H]2OCC(=O)N(Cc3nccn3C)[C@@H]2CO)cc1	i	-1.2%[174 µM]	i	4.2%[70.6 µM]
COc1ccc(NC(=O)C2(C)CCCc3cnc(NCc4ccccc4)nc32)cn1 (stereo not drawn)	i	?	?	-16.2%[70.6 µM]
O=C(CC1CCCC1)N1CCC(N2C(=O)[C@H]3CN(Cc4ccccc4)C[C@H]3C2=O)CC1	.	-38.3%	?	.
O=C(CNC(=O)c1ccc(-c2cnc3ccccc3c2)cc1)NCCCc1ccccc1	.	-35.5%	?	.
COc1ccc(CNC(=O)c2cc3c(n2C)CCN(Cc2ccccc2)C3)cc1OC	i	-26.6%	39.8µM*	?
O=C(CCc1nc2ccccc2[nH]1)N1CCCC(Cc2noc(-c3ccccc3)n2)C1 (stereo not drawn)	i	?	22.4µM*	?
Cc1ccc(NC(=O)N2CCCC(c3noc(COc4ccccc4)n3)C2)c(C)c1 (stereo not drawn)	?	?	?	12.6µM*
O=C(C1CCCC1)N1CC2(CCN(Cc3ccc(Cl)cc3)C2)Cc2ccccc21 (stereo not drawn)	.	39.8µM*	?	.
O=C(C1CCCN1C(=O)C1CCCC1)N1CCC(c2nc3ccncc3[nH]2)C1 (stereo not drawn)	.	-18.8%	2.5%	.
COc1cc(OC)cc(C(=O)NC2CCCN(c3cc(-c4ccccc4)[nH]n3)C2)c1 (stereo not drawn)	25.1µM*	?	39.8µM*	0.0%
COc1ccc(C(=O)NC2CCN(c3nccc(Nc4ccccc4Cl)n3)CC2)cc1	.	?	-9.5%	.
CCc1cccc(NC(=O)C2CCN(C(=O)c3nnn4c3COC(c3ccc(OC)cc3)C4)CC2)c1 (stereo not drawn)	i	?	17.8µM*	-2.2%
COc1ccc(Nc2ccnc(N3CCCC(C(=O)N4CCN(C)CC4)C3)n2)cc1 (stereo not drawn)	.	-26.4%	?	.
CN(C)c1ccc(-n2cnc3cccnc32)cc1	35.5µM*	?	?	14.6%[70.6 µM]
CN1Cc2ccccc2N(CC(O)COc2ccccc2)CCC1=O (stereo not drawn)	.	-1.9%	?	.
COCCCNc1nc(-c2c(C)noc2C)cc2cc(C(C)C)oc12	i	?	89.1µM*	-0.5%[70.6 µM]
COc1ccc2c(c1)CN(CC1CC1)C(=O)CCN2CC(O)C(F)(F)F (stereo not drawn)	.	?	-20.5%	.
O=C(NCC(F)(F)F)c1ccc2nc(-c3cccnc3)oc2c1	.	-25.6%[138 µM]	?	.
COc1ccc(Cl)cc1C(=O)N1CCN(c2cc(-c3cccs3)[nH]n2)CC1	i	?	?	?
COc1ccc(OC)c(CN2CCCn3nc(C)c(-c4cnccc4C)c32)c1	i	89.1µM*	?	-15.7%[70.6 µM]
Cc1ccc(-c2cn3c(n2)CO[C@@H](CNCc2ccccc2Cl)C3)cc1	i	89.1µM*	89.1µM*	?
Cc1ccc(Nc2ccnc(N3CCC(N[S+](=O)([O-])c4cccs4)CC3)n2)cc1	.	35.5µM*	22.4µM*	.
CCOCCNC(=O)C1CCCN(Cc2cccc(-c3ccccc3OC)c2)C1 (stereo not drawn)	.	?	39.8µM*	.
N#Cc1ccc(C(=O)NC2CCN(c3cc(-c4ccccc4)[nH]n3)CC2)cc1	i	?	?	0.0%
